Assay results reported in the supplement of paper PMC10849652.
Targets with a hit are over-represented here; the source holds about 7,900 in all. About 0.6% of all pairs of compound and target were hits.

What was measured:
Assay in all cases: log2 fold change, soluble protein after heating vs DMSO (PISA); higher = thermal stabilisation; K562 cells, 10 uM, 30 min; active = over 0.2 and 3.5 SD of the protein, either way, in both replicates (recomputed)
[1] = compound: CN1CCN(CCOc2cc(OC3CCOCC3)c3c(Nc4c(Cl)ccc5c4OCO5)ncnc3c2)CC1 [saracatinib]
How it was run: (§1)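 For each measurement, 10 μM compound was applied for 30 min to K562 cells at 2×10^6 cells/mL. Aliquots were heated for 3 min across 48°C-58°C, pooled, and extracted in PBS with 0.5% NP-40 at 4°C; the supernatant after 21,000xg for 90 min was soluble protein. This was quantified by TMTpro 16plex LC-MS/MS with channel sums equalised, and thermal stability was reported relative to control samples from duplicates, on a log2 fold-change scale.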

[2] = compound: CN1CCN(c2nc(C3=C(c4c[nH]c5ccccc45)C(=O)NC3=O)c3ccccc3n2)CC1 [sotrastaurin]
How it was run: as §1

[3] = compound: CN1CC[C@H](c2c(O)cc(O)c3c(=O)cc(-c4ccccc4Cl)oc23)[C@H](O)C1 [alvocidib]
How it was run: as §1

[4] = compound: CN1CCc2c(c3ccccc3n2Cc2ccc(C(=O)NO)cc2)C1 [Tubastatin A]
How it was run: as §1

[5] = compound: CNC(=O)C1=CC=CC=C1NC2=NC(=NC=C2Cl)NC3=C(C=C(C=C3)N4CCOCC4)OC
How it was run: as §1

[6] = compound: CNC(=O)c1ccc(Nc2ncc(C(F)(F)F)c(NCc3nccnc3N(C)S(C)(=O)=O)n2)cc1 [defactinib]
How it was run: as §1

[7] = compound: CNCc1ccc(-c2[nH]c3cc(F)cc4c3c2CCNC4=O)cc1 [rucaparib]
How it was run: as §1

[8] = compound: CNc1nc(-c2ccc3c(N)n[nH]c3c2)cc(N2C[C@@H](C(=O)NC3CCCCC3)CC[C@H]2C)n1
How it was run: as §1

[9] = compound: COC(=O)N[C@@H](C)CNc1nccc(-c2cn(C(C)C)nc2-c2cc(Cl)cc(NS(C)(=O)=O)c2F)n1 [encorafenib]
How it was run: as §1

[10] = compound: COC(=O)[C@H](CCSC)NC(=O)C1=C(C=C(C=C1)NC[C@H](CS)N)C2=CC=CC=C2
How it was run: as §1

[11] = compound: COC1=CC=C(C=C1)CN2C=CC3=C2C=C(C=C3)C(=O)NO
How it was run: as §1

[12] = compound: CON(C)C(=O)N1N=C(c2cc(F)ccc2F)S[C@@]1(CCCN)c1ccccc1 [filanesib]
How it was run: as §1

[13] = compound: CO[C@H]1C[C@@H]2CC[C@@H](C)[C@@](O)(O2)C(=O)C(=O)N2CCCC[C@H]2C(=O)O[C@H]([C@H](C)C[C@@H]2CC[C@H](n3cnnn3)[C@H](OC)C2)CC(=O)[C@H](C)/C=C(\C)[C@@H](O)[C@@H](OC)C(=O)[C@H](C)C[C@H](C)/C=C/C=C/C=C/1C [zotarolimus]
How it was run: as §1

[14] = compound: COc1cc(C(=O)O)ccc1NC(=O)[C@@H]1N[C@@H](CC(C)(C)C)[C@](C#N)(c2ccc(Cl)cc2F)[C@H]1c1cccc(Cl)c1F [idasanutlin]
How it was run: as §1

[15] = compound: COc1cc(Nc2ncc3c(n2)-c2ccc(Cl)cc2C(c2c(F)cccc2OC)=NC3)ccc1C(=O)O [alisertib]
How it was run: as §1

[16] = compound: COc1cc2nc(-c3cc(F)ccc3O)nc(N[C@@H]3CNC[C@H]3C(C)(C)O)c2cc1OC
How it was run: as §1

[17] = compound: COc1cc2ncnc(Nc3ccc(F)c(Cl)c3)c2cc1OCCCN1CCOCC1 [gefitinib]
How it was run: as §1

[18] = compound: COc1cccc2cc(-c3nc([C@H]4CC[C@H](C(=O)O)CC4)n4ncnc(N)c34)[nH]c12
How it was run: as §1

[19] = compound: CS(=O)(=O)CCNCc1ccc(-c2ccc3ncnc(Nc4ccc(OCc5cccc(F)c5)c(Cl)c4)c3c2)o1 [lapatinib]
How it was run: as §1

[20] = compound: CS(=O)(=O)N1CCN(Cc2cc3nc(-c4cccc5[nH]ncc45)nc(N4CCOCC4)c3s2)CC1 [pictilisib]
How it was run: as §1

Measured: log2 fold change

MRPS12 (UniProt O15235)
inactive: [1] -0.19 | [2] -0.068 | [3] -0.001 | [4] -0.02 | [5] -0.017 | [6] 0.119 | [7] 0.299 | [8] 0.233 | [9] 0.105 | [10] 0.048 | [11] 0.018 | [12] 0.074 | [13] 0.039 | [14] -0.162 | [15] -0.03 | [16] -0.088 | [17] -0.078 | [18] -0.062 | [19] 0.082 | [20] -0.177

MT-ND4 (UniProt P03905)
inactive: [1] 0.048 | [2] -0.025 | [3] -0.022 | [4] 0.061 | [5] 0.053 | [6] -0.143 | [7] -0.077 | [8] -0.145 | [9] 0.058 | [10] 0.057 | [11] -0.021 | [12] -0.009 | [13] -0.069 | [14] -0.147 | [15] -0.02 | [16] -0.088 | [17] 0.003 | [18] 0.046 | [19] 0.013 | [20] -0.214

MRPS24 (UniProt Q96EL2)
inactive: [1] -0.153 | [2] -0.124 | [3] -0.202 | [4] 0.024 | [5] 0.067 | [6] 0.041 | [7] 0.153 | [8] 0.137 | [9] 0.08 | [10] -0.108 | [11] -0.153 | [12] 0.047 | [13] 0.088 | [14] -0.134 | [15] -0.104 | [16] 0.096 | [17] -0.056 | [18] -0.014 | [19] 0.047 | [20] -0.174

NDUFA7 (UniProt O95182)
inactive: [1] -0.037 | [2] 0.047 | [3] -0.01 | [4] -0.148 | [5] -0.042 | [6] 0 | [7] 0.046 | [8] -0.031 | [9] -0.042 | [10] -0.008 | [11] 0.003 | [12] -0.072 | [13] 0.005 | [14] -0.197 | [15] -0.042 | [16] -0.147 | [17] -0.178 | [18] 0.013 | [19] -0.002 | [20] -0.007

NOL7 (UniProt Q9UMY1)
inactive: [1] -0.057 | [2] 0.017 | [3] 0.379 | [4] 0.161 | [5] 0.032 | [6] 0.303 | [7] 0.312 | [8] 0.098 | [9] 0.1 | [10] -0.042 | [11] -0.089 | [12] 0.524 | [13] -0.024 | [14] 0.157 | [15] -0.119 | [16] -0.086 | [17] -0.006 | [18] -0.142 | [19] 0.169 | [20] -0.095

ORC3 isoform 2 (UniProt Q9UBD5)
Sequence of UniProt Q9UBD5 (Q9UBD5 whole entry, looked up): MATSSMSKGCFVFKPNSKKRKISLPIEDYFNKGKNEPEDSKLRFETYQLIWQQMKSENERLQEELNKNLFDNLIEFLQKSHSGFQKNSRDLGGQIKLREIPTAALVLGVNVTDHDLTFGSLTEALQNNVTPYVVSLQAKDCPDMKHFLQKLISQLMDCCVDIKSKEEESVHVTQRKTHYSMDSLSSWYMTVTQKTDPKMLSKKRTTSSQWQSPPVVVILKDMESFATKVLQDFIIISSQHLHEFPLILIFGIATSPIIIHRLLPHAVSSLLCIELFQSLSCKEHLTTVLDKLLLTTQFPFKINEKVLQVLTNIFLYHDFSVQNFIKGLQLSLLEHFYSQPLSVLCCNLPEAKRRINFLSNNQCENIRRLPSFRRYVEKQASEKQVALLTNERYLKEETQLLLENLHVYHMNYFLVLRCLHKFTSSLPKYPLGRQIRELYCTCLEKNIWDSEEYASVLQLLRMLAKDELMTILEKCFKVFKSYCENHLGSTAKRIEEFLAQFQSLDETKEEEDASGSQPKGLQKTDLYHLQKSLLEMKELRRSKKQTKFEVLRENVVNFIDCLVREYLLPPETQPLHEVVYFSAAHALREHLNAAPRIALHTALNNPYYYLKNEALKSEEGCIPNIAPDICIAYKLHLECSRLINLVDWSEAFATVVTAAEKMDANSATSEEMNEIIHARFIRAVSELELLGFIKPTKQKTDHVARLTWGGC
inactive: [1] 0.001 | [2] 0.011 | [3] -0.299 | [4] 0.006 | [5] -0.078 | [6] -0.288 | [7] 0 | [8] 0.014 | [9] 0.288 | [10] 0.06 | [11] 0.071 | [12] 0.043 | [13] 0.064 | [14] 0.265 | [15] -0.058 | [16] -0.002 | [17] 0.006 | [18] -0.068 | [19] 0.031 | [20] 0.027

NOP2 isoform 4 (UniProt P46087)
active: [6] 1.26
inactive: [1] -0.09 | [2] -0.007 | [3] 0.574 | [4] 0.079 | [5] 0.064 | [7] 0.673 | [8] 0.115 | [9] 0.238 | [10] -0.024 | [11] -0.053 | [12] 0.651 | [13] 0.118 | [14] 0.419 | [15] -0.065 | [16] 0.375 | [17] -0.065 | [18] -0.118 | [19] 0.456 | [20] -0.039

NAT14 (UniProt Q8WUY8)
inactive: [1] -0.054 | [2] 0.068 | [3] -0.134 | [4] -0.02 | [5] 0 | [6] -0.235 | [7] -0.002 | [8] -0.005 | [9] 0.002 | [10] 0.163 | [11] 0.151 | [12] -0.001 | [13] 0.107 | [14] -0.041 | [15] -0.013 | [16] -0.086 | [17] -0.016 | [18] 0.12 | [19] 0.081

NGLY1 (UniProt Q96IV0)
inactive: [1] -0.04 | [2] -0.135 | [3] -0.002 | [4] -0.04 | [5] 0.01 | [6] -0.026 | [7] 0.161 | [8] 0.05 | [9] 0.159 | [10] -0.064 | [11] 0.02 | [12] 0.043 | [13] -0.012 | [14] 0.112 | [15] -0.064 | [16] 0.047 | [17] 0.076 | [18] -0.128 | [19] 0.03 | [20] 0.045

NCOR1 (UniProt O75376)
Sequence of UniProt O75376 (O75376 whole entry, looked up): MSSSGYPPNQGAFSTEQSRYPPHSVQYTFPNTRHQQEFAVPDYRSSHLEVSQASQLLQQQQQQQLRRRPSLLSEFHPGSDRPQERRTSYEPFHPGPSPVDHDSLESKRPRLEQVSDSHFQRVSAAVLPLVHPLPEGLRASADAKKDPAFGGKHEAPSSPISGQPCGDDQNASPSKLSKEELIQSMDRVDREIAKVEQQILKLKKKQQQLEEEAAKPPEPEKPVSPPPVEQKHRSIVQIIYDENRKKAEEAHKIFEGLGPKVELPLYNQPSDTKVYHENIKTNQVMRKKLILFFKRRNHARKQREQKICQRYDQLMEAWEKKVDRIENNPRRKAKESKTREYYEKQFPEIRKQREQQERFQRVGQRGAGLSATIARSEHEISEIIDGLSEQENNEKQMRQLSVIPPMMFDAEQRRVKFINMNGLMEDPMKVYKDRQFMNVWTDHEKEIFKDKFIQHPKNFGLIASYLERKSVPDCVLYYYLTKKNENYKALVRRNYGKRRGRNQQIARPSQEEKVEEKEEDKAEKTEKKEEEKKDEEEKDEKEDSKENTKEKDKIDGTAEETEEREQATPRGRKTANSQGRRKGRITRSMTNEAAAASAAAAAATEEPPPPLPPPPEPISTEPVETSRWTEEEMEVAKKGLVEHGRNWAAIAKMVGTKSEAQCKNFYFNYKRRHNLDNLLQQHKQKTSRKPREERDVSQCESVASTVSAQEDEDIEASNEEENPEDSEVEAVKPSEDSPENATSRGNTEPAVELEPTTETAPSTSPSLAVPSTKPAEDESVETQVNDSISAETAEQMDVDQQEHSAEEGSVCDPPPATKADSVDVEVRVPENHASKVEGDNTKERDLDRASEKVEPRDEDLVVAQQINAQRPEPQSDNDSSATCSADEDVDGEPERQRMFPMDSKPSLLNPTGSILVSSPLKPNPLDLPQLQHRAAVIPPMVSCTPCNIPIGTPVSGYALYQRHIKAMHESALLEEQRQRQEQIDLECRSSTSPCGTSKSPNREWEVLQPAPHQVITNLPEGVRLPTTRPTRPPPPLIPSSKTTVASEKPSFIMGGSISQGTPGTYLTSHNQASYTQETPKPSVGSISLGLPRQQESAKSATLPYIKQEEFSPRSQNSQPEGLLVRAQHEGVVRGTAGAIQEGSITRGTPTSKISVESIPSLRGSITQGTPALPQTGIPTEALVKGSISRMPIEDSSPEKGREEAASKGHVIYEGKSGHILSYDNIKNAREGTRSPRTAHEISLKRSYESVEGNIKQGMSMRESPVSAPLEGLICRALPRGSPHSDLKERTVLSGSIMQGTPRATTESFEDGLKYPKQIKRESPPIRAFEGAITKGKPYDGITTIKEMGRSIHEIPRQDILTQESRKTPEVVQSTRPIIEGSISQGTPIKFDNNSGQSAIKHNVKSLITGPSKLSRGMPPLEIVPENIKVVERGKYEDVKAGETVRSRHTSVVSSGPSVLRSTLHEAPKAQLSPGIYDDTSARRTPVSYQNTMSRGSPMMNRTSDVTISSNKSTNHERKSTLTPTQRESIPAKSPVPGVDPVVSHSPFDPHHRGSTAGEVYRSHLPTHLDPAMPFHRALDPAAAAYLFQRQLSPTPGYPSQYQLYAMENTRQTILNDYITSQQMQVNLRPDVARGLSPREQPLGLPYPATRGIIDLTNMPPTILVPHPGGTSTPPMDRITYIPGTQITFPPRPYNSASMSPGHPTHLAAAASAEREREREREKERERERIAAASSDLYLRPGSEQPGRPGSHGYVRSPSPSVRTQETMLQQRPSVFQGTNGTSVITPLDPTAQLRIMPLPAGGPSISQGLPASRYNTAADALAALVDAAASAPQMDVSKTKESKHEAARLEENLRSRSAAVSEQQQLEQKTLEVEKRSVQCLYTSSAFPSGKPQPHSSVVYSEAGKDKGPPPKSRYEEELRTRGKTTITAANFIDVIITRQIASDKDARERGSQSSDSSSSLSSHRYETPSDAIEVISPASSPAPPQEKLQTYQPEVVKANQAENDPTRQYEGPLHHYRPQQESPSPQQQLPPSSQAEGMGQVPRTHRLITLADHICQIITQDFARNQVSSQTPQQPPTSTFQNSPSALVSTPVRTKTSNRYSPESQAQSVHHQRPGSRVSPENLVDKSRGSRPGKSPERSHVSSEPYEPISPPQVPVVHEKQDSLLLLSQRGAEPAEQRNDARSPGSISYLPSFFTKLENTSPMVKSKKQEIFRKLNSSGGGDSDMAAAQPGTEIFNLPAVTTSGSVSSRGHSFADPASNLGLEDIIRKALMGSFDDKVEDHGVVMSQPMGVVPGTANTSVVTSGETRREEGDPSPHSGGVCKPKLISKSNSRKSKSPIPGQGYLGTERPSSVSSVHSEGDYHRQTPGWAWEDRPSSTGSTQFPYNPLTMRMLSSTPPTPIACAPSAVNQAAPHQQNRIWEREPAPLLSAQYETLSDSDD
inactive: [1] 0.074 | [2] -0.094 | [3] -0.179 | [4] -0.009 | [5] -0.041 | [6] -0.113 | [7] 0.012 | [8] -0.02 | [9] 0 | [10] 0.007 | [11] -0.07 | [12] 0.078 | [13] 0.069 | [14] 0.004 | [15] -0.086 | [16] 0.128 | [17] -0.018 | [18] 0.064 | [19] -0.119 | [20] 0.135

NFATC3 (UniProt Q12968)
Sequence of UniProt Q12968 (Q12968 whole entry, looked up): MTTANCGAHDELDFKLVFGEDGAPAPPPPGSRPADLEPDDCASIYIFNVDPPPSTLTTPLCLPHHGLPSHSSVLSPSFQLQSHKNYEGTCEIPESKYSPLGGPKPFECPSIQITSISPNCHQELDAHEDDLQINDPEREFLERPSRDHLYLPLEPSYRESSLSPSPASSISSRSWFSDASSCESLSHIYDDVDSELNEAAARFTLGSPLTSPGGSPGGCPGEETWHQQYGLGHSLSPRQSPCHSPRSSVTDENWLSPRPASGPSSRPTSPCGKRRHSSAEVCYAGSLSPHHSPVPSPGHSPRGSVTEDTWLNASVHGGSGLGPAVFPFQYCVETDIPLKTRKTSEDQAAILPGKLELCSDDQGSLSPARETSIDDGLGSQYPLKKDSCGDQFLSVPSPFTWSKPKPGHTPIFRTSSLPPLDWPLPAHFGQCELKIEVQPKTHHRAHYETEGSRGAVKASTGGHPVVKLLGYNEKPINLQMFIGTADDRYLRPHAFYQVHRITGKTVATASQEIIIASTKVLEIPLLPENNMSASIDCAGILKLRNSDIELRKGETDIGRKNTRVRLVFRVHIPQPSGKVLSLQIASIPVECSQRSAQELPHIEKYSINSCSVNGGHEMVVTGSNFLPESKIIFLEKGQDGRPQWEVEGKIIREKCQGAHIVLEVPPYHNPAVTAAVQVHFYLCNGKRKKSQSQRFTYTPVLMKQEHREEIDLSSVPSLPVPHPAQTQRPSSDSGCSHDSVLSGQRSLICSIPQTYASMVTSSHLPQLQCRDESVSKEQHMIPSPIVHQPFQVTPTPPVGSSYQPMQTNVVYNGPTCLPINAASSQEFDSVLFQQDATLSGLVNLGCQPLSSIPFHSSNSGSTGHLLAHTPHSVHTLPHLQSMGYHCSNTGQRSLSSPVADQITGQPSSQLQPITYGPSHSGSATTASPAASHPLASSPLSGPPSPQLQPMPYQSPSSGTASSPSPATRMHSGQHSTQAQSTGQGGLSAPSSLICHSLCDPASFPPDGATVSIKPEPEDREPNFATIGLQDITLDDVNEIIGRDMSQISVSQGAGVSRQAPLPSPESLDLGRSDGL
inactive: [1] -0.003 | [3] -0.148 | [4] 0.058 | [5] -0.103 | [6] -0.208 | [7] 0.281 | [9] -0.166 | [10] -0.051 | [11] 0.039 | [12] 0.056 | [13] -0.109 | [14] -0.009 | [15] 0.006 | [16] -0.109 | [17] 0.048 | [18] -0.002 | [19] 0.015 | [20] 0.086
active: [2] -0.451 | [8] -0.539

NA, A0A0B4J2A0
inactive: [1] 0.007 | [2] 0.044 | [3] -0.058 | [4] -0.058 | [5] -0.077 | [6] -0.051 | [7] -0.005 | [8] -0.022 | [9] -0.003 | [10] -0.037 | [11] 0.084 | [12] -0.045 | [13] -0.021 | [14] -0.016 | [15] 0.129 | [16] -0.029 | [17] -0.092 | [18] 0.023 | [19] -0.026 | [20] 0.05

MRPS2 (UniProt Q9Y399)
inactive: [1] -0.243 | [2] -0.145 | [3] 0.005 | [4] 0.036 | [5] -0.021 | [6] 0.034 | [7] 0.104 | [8] 0.035 | [9] 0.084 | [10] -0.088 | [11] -0.052 | [12] -0.05 | [13] -0.02 | [14] -0.054 | [15] -0.19 | [16] 0.005 | [17] -0.036 | [18] 0.006 | [19] 0.071 | [20] -0.015

NSMCE4A (UniProt Q9NXX6)
inactive: [1] 0.109 | [2] 0.015 | [3] -0.003 | [4] 0.05 | [5] -0.112 | [6] -0.086 | [7] 0 | [8] -0.114 | [9] -0.064 | [10] -0.002 | [11] 0.033 | [12] 0.049 | [13] 0.019 | [14] 0.017 | [15] -0.087 | [16] -0.018 | [17] 0.181 | [19] 0.034 | [20] -0.011
active: [18] -0.437

MRFAP1 (UniProt Q9Y605)
Sequence of UniProt Q9Y605 (Q9Y605 whole entry, looked up): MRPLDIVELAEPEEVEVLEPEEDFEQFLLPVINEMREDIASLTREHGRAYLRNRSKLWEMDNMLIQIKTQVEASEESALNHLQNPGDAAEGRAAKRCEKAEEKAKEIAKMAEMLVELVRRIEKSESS
inactive: [1] -0.118 | [2] 0.102 | [3] -0.097 | [4] 0.329 | [5] -0.003 | [6] -0.051 | [7] -0.099 | [8] -0.002 | [9] 0.141 | [10] -0.027 | [11] 0.015 | [12] -0.012 | [13] -0.018 | [14] 0.173 | [15] -0.435 | [16] -0.154 | [17] -0.036 | [18] 0.157 | [19] -0.093 | [20] -0.01

NUMB (UniProt P49757)
Sequence of UniProt P49757 (P49757 whole entry, looked up): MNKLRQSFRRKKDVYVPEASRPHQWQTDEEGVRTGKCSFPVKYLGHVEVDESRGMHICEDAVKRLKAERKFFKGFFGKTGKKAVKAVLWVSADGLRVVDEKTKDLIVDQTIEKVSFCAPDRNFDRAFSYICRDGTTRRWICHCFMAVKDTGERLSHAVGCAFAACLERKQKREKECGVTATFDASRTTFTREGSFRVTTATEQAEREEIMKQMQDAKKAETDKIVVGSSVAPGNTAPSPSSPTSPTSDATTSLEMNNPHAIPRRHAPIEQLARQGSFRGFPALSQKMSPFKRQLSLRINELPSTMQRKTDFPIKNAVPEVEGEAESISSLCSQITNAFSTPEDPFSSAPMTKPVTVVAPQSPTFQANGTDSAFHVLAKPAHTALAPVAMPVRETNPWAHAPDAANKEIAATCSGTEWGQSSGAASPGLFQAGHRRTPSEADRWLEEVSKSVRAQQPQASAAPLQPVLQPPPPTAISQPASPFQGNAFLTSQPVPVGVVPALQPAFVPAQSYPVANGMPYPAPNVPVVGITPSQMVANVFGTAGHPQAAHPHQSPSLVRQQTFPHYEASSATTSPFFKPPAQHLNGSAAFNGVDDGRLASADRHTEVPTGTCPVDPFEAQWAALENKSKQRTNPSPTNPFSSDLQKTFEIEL
inactive: [1] 0.033 | [3] -0.095 | [4] -0.014 | [5] -0.027 | [6] -0.044 | [7] 0.01 | [8] 0.065 | [9] 0.081 | [10] 0 | [11] -0.051 | [12] 0.074 | [13] 0.015 | [14] 0 | [15] -0.064 | [16] 0.04 | [17] 0.027 | [18] -0.017 | [19] 0.012 | [20] 0.076
active: [2] -0.266
